# Source: PubChem BioAssay (Tox21)
# Values joined by “and” are separate entries in the source; they are usually repeats but may differ in a detail not shown here. Equal entries are not always repeated. Results filed as inconclusive are left out. A call without a number means that no potency is given here. Some structures have more than one record in an assay (separate samples or runs), and their calls can disagree. Active and inactive are the calls of the source. Calls come from the whole dose curve; as a rule, active = well fitted curve in the direction sought with a large enough effect in the repeat runs; inconclusive = weak or mixed curves; inactive = no such curve, though single readings can be large; an effect the other way counts as inactive or inconclusive.
# Key:
# [1] = Human pregnane X receptor (PXR) small molecule agonists, qHTS cell viability counter screen (AID 1346977); note: nearly all actives have a fitted effect of over 50% in size
# Summary of the method: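 Fluorescence read-out (CellTiter-Fluor) of viability in PXR-Luc HepG2 cells, multiplexed with the luciferase agonist read. Compounds in DMSO added after 5hr plating; 24hr total exposure at 37C, 5% CO2.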
# [2] = Caspase-3/7 induction in HepG2 cells by small molecules, qHTS assay (AID 1346978); note: nearly all actives have a fitted effect of over 15% in size
# Summary of the method: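 Wild-type HepG2 cells (2,000/well) were settled 5 h at 37 C, 5% CO2, then exposed to compounds in DMSO for 17 h. Caspase-3/7 activity was read by luminescence 30 min after adding Caspase-Glo 3/7 reagent at room temperature.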
# [3] = Caspase-3/7 induction in CHO-K1 cells by small molecules, qHTS cell viability counter screen (AID 1346979); note: nearly all actives have a fitted effect of over 35% in size; note: potency is the fitted concentration of half-maximal effect
# Summary of the method: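 CHO-K1 wt, 1,500 cells/well; 5hr pre-incubation 37C/5% CO2; compound pin transfer (DMSO); 16hr exposure; CellTiter-Fluor added, 1hr, fluorescence read.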
# [4] = Caspase-3/7 induction in CHO-K1 cells by small molecules, qHTS assay (AID 1346980); note: nearly all actives have a fitted effect of over 15% in size
# Summary of the method: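 Wild-type cells were seeded at 1,500 per well and settled 5 hr at 37 C, 5% CO2, then exposed to DMSO-dissolved compounds for 17 hr. Caspase-Glo 3/7 reagent was added, and luminescence was read after 30min at room temperature.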
# [5] = Caspase-3/7 induction in HepG2 cells by small molecules, qHTS cell viability counter screen (AID 1346981); note: nearly all actives have a fitted effect of over 30% in size; note: potency is the fitted concentration of half-maximal effect
# Summary of the method: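 Viability determined by CellTiter-Fluor fluorescence in HepG2 wells also used for the luminescent Caspase-Glo 3/7 read. Compounds were present for 16 hr at 37 C, 5% CO2 before reagent addition.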
# [6] = target: Nuclear receptor subfamily 1 group I member 2 (Homo sapiens) (UniProt O75469); assay: Human pregnane X receptor (PXR) small molecule agonists, qHTS assay (AID 1346982); note: nearly all actives have a fitted effect of over 35% in size; note: potency is the fitted concentration of half-maximal effect
# Summary of the method: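 Compound-induced hPXR transactivation of a CYP3A4 luciferase reporter was scored in HepG2 PXR-Luc cells over 24 hr at 37 C, 5% CO2, by luminescence.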
# [7] = target: Cytochrome P450 2D6 (Homo sapiens) (UniProt P10635); assay: Cytochrome P450 Family 2 Subfamily D Member 6 (CYP2D6) small molecule antagonists: luciferase reporter qHTS assay (AID 1671196); note: nearly all actives have a fitted effect of over 50% in size; note: potency is the fitted concentration of half-maximal effect; for activity change, negative = inhibition: series mostly up to about 120 µM
# Summary of the method: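 Each well received CYP2D6 with its proluciferin substrate and chemical, sat 10 min, then got NADPH regeneration solution for 1 h at room temperature. Luminescence in RLU served as the activity measure.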
# [8] = target: Cytochrome P450 2C19 (Homo sapiens) (UniProt P33261); assay: Cytochrome P450 Family 2 Subfamily C Member 19 (CYP2C19) small molecule antagonists: luciferase reporter qHTS assay (AID 1671197); note: nearly all actives have a fitted effect of over 65% in size; note: potency is the fitted concentration of half-maximal effect; for activity change, negative = inhibition: series mostly up to about 120 µM
# Summary of the method: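 First, compounds are pinned into enzyme-substrate mix and held 10 min at room temperature. Second, NADPH regeneration solution is added and plates incubate 1 h at 37C. Third, detection reagent is added and luminescence read after 20 min.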
# [9] = target: Cytochrome P450 2C9 (Homo sapiens) (UniProt P11712); assay: Cytochrome P450 Family 2 Subfamily C Member 9 (CYP2C9) small molecule antagonists: luciferase reporter qHTS assay (AID 1671198); note: nearly all actives have a fitted effect of over 50% in size; note: potency is the fitted concentration of half-maximal effect; for activity change, negative = inhibition: series mostly up to about 120 µM
# Summary of the method: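 CYP2C9 activity was measured with a P450-Glo proluciferin substrate. Enzyme–substrate mix was held with compound for 10 min at room temperature, then NADPH regeneration solution was added for 1 h at 37C. Luciferin product was read as luminescence.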
# [10] = target: Cytochrome P450 1A2 (Homo sapiens) (UniProt P05177); assay: Cytochrome P450 Family 1 Subfamily A Member 2 (CYP1A2) small molecule antagonists: luciferase reporter qHTS assay (AID 1671199); note: nearly all actives have a fitted effect of over 50% in size; note: potency is the fitted concentration of half-maximal effect; for activity change, negative = inhibition: series mostly up to about 120 µM
# Summary of the method: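 Enzymatic CYP1A2 assay, human, luminescent: 10 min compound–enzyme–substrate preincubation, 1 h NADPH-dependent turnover, 20 min detection step, room temperature throughout. Reduced light indicates lower CYP1A2 activity.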
# [11] = target: Voltage-gated inwardly rectifying potassium channel KCNH2 (Homo sapiens) (UniProt Q12809); assay: Human Ether-a-go-go-Related Gene (hERG) channel small molecule antagonists: fluorescence cell-based qHTS assay (AID 1671200)
# Summary of the method: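 Read-out: thallium influx as a surrogate for potassium, tracked as fluorescence (480 nm ex/540 nm em) every second for 2 min after Stimulus Buffer addition in dye-loaded hERG-U2OS cells.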
# [12] = target: Cytochrome P450 3A4 (Homo sapiens) (UniProt P08684); assay: Cytochrome P450 Family 3 Subfamily A Member 4 (CYP3A4) small molecule antagonists: luciferase reporter qHTS assay (AID 1671201); note: nearly all actives have a fitted effect of over 50% in size; note: potency is the fitted concentration of half-maximal effect; for activity change, negative = inhibition: series mostly up to about 120 µM
# Summary of the method: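 Luminescent readout (RLU) proportional to CYP3A4 activity, from luciferin generated off a proluciferin substrate. Enzyme–substrate mix plus compound 10 min at room temp, NADPH regeneration 1 h, detection reagent 20 min.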
# [13] = target: Nuclear receptor subfamily 1 group I member 2 (Rattus norvegicus) (UniProt Q9R1A7); assay: Rat pregnane X receptor (rPXR) activation by small molecules, qHTS assay (AID 1346983); conditions: rPXR luciferase reporter cells, One-Glo luminescence, 24 h; stronger effect = higher value; note: nearly all actives have a fitted effect of over 20% in size
# Summary of the method: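 Cell-based rPXR luciferase reporter assay, 2,000 cells per well, rested 5hr at 37 C before compound addition in DMSO, then 24 hr at 37 C. One-Glo reagent was added and luminescence read after 30 min at room temperature.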
# [14] = target: Nuclear receptor subfamily 1 group I member 2 (Homo sapiens) (UniProt O75469); assay: CYP3A4 induction through human pregnane X receptor (PXR) by small molecules, qHTS assay (AID 1346984); note: nearly all actives have a fitted effect of over 40% in size
# Summary of the method: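 Readings come from a luciferase reporter: DPX-2 cells, which are HepG2 cotransfected with PXR and a CYP3A4-promoter construct, were exposed to test compounds for 24 h at 37C before One-Glo detection.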
# [15] = target: Nuclear receptor subfamily 1 group I member 2 (Homo sapiens) (UniProt O75469); assay: Human pregnane X receptor (PXR) activation by small molecules, qHTS assay (AID 1346985); note: nearly all actives have a fitted effect of over 40% in size
# Summary of the method: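 DPX-2 cells (HepG2 co-transfected with a PXR response element and a CYP3A4-promoter luciferase construct) were seeded at 2,000 per well, rested 5 hr at 37C, then exposed to DMSO-dissolved compounds for 24 hr. Activation was read as luciferase luminescence.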
# Chain of Voltage-gated inwardly rectifying potassium channel KCNH2 (Homo sapiens) (Q12809 whole entry, looked up): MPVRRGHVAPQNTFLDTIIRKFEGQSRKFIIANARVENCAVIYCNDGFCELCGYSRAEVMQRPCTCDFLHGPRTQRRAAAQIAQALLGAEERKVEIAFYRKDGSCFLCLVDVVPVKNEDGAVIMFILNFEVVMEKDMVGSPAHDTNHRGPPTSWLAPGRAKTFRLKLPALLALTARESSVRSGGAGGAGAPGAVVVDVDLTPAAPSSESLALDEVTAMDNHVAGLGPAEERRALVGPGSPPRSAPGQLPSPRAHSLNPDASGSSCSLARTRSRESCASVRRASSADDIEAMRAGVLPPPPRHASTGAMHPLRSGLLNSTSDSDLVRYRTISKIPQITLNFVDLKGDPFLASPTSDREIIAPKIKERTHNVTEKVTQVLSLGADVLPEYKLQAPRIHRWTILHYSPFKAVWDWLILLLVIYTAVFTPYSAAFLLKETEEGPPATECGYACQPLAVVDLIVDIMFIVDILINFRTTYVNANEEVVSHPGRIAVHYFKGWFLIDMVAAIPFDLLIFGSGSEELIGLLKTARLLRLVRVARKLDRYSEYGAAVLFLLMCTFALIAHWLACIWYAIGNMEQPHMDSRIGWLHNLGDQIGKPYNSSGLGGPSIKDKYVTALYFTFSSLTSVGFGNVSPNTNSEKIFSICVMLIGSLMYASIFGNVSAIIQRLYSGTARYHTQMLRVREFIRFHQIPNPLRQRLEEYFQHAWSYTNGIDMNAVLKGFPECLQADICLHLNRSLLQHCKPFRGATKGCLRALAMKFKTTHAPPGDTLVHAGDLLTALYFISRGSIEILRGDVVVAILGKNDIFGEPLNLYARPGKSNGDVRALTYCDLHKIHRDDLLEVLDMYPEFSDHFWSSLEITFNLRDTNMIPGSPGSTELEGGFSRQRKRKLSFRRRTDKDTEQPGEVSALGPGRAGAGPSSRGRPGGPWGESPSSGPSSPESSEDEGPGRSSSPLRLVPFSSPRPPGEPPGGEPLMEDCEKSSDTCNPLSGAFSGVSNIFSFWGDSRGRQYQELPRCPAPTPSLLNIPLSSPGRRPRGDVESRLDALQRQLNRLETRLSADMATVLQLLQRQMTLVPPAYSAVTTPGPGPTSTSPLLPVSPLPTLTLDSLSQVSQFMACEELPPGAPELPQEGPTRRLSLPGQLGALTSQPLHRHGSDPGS
# Chain of Cytochrome P450 1A2 (Homo sapiens) (P05177 whole entry, looked up): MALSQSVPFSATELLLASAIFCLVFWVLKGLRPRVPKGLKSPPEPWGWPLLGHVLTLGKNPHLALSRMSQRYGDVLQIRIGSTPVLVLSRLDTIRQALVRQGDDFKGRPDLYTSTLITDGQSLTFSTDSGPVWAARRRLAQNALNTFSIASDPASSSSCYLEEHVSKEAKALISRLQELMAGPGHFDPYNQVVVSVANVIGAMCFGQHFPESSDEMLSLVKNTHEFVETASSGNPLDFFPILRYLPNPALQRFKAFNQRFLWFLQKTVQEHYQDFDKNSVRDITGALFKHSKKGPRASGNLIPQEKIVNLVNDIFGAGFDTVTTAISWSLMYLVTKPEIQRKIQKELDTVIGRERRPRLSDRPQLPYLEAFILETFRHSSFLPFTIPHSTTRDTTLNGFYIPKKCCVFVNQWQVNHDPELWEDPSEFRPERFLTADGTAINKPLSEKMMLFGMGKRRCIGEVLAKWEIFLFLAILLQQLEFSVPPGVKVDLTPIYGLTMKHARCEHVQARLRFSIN
# Chain of Nuclear receptor subfamily 1 group I member 2 (Homo sapiens) (O75469 whole entry, looked up): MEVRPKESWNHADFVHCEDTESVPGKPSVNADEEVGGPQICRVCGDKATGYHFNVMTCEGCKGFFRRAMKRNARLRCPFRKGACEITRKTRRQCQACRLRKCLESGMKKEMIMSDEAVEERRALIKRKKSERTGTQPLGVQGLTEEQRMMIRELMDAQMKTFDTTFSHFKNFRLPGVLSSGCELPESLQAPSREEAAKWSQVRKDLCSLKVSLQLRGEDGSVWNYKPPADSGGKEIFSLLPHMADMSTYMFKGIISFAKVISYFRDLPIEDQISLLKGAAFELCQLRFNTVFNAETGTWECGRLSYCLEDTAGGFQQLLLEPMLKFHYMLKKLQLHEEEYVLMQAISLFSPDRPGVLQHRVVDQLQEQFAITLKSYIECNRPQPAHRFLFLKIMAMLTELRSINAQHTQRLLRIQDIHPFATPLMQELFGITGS
# Chain of Cytochrome P450 2D6 (Homo sapiens) (P10635 whole entry, looked up): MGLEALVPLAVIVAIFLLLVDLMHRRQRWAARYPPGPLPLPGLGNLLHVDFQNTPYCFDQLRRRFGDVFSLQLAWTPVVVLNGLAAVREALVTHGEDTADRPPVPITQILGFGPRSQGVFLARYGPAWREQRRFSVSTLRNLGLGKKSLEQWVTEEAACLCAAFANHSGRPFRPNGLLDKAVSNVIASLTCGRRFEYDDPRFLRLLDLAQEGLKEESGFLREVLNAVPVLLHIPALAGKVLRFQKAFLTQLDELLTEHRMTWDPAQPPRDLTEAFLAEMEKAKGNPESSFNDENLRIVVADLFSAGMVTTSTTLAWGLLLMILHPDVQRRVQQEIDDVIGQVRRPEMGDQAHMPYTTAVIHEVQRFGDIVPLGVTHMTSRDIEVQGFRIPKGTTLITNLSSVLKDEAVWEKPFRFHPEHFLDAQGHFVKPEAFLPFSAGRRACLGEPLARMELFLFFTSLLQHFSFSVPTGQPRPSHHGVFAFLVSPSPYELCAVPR
# Chain of Cytochrome P450 2C19 (Homo sapiens) (P33261 whole entry, looked up): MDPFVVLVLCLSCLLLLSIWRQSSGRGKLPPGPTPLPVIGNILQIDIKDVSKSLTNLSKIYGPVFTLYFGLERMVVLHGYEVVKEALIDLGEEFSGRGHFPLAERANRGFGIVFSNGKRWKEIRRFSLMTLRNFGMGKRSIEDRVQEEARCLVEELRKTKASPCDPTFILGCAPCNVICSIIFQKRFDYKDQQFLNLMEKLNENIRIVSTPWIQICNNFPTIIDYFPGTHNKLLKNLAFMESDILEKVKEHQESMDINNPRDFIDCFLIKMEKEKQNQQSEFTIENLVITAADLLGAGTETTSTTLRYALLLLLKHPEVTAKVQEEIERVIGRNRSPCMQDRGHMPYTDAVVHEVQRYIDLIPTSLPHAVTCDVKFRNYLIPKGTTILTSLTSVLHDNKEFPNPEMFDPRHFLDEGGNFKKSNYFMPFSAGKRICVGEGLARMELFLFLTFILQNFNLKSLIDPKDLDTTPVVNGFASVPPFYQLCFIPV
# Chain of Cytochrome P450 3A4 (Homo sapiens) (P08684 whole entry, looked up): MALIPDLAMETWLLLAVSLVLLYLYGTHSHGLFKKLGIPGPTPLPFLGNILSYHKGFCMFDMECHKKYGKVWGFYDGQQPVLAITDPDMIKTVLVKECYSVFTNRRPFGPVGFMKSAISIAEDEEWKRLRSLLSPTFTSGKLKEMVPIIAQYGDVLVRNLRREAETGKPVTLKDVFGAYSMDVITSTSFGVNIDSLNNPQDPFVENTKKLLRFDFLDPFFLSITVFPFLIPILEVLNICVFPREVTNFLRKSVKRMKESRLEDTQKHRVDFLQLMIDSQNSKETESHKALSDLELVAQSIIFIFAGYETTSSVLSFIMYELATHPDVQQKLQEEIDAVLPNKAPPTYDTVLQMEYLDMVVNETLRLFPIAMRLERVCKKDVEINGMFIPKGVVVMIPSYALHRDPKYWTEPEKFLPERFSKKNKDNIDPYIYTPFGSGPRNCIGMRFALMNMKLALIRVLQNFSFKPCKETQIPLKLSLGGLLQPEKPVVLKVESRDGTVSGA
# Chain of Cytochrome P450 2C9 (Homo sapiens) (P11712 whole entry, looked up): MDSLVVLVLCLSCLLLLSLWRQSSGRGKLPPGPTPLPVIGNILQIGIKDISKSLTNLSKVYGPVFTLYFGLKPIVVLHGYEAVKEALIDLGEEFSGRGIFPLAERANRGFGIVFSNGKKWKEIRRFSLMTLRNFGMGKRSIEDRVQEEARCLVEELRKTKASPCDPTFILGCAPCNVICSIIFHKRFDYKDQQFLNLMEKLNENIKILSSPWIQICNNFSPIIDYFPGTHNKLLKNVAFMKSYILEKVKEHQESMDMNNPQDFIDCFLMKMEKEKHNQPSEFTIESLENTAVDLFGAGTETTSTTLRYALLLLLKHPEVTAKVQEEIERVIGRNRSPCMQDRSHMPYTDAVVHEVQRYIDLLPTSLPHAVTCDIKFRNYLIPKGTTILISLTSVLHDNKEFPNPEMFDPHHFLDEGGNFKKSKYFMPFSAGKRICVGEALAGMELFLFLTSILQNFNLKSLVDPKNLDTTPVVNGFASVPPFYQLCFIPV
# Chain of Nuclear receptor subfamily 1 group I member 2 (Rattus norvegicus) (Q9R1A7 whole entry, looked up): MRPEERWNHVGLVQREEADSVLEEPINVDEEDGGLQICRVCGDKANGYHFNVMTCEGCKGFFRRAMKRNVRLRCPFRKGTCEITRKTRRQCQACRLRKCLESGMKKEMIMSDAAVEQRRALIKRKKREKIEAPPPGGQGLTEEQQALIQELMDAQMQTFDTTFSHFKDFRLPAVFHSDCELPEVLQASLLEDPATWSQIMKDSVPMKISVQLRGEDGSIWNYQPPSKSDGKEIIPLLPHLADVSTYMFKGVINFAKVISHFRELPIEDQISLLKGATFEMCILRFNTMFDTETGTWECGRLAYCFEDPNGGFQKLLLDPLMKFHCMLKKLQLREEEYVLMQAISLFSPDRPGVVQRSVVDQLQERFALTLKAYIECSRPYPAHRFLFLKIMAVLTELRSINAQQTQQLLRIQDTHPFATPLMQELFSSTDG
SMILES,Potency [1],Potency [2],Potency [3],Potency [4],Potency [5],Potency [6],Potency [7],Potency [8],Potency [9],Potency [10],Potency [11],Potency [12],activation [6],"activity change, negative = inhibition [7]","activity change, negative = inhibition [8]","activity change, negative = inhibition [9]",max activation [13],Potency [14],outcome [15]
O=C1CCCCCCCCCCC1,inactive,inactive,inactive,inactive,inactive,inactive,inactive,inactive,inactive,inactive,inactive,inactive,–,–,–,–,–,–,–
C[Si](C)(C)N[Si](C)(C)C,inactive,inactive,inactive,inactive,inactive,60.6 µM (active) and inactive,inactive,inactive,inactive,inactive,inactive,inactive,–,–,–,–,–,–,–
Cc1cccc(C)c1[N+](=O)[O-],inactive,inactive,inactive,inactive,inactive,inactive,inactive,inactive,inactive,inactive,inactive,inactive,–,–,–,–,–,–,–
CCCCCCCCCCCC(=O)N(C)CC(=O)O,inactive,inactive,inactive,inactive,inactive,59.2 µM (active),–,–,38.7 µM (active),inactive,inactive,inactive,-3.89% [at 8.39 µM] (inactive),-25.2% [at 10.5 µM] (inactive),17.6% [at 10.5 µM] (inactive),-4.94% [at 10.5 µM] (inactive),–,–,–
O=C(Cl)c1ccc(C(=O)Cl)cc1,inactive,inactive,inactive,inactive,inactive,inactive,inactive,inactive,inactive,inactive and 63.3 µM (active),inactive,inactive,–,–,–,–,–,–,–
Brc1ccc(Oc2ccc(Br)cc2)cc1,inactive,inactive,inactive,inactive,inactive,inactive,inactive,12.6 µM (active) and 5.03 µM (active),35.6 µM (active),22.5 µM (active) and 20 µM (active),–,inactive,–,–,–,–,–,–,–
O=[N+]([O-])c1ccccc1C(F)(F)F,inactive,inactive,inactive,inactive,inactive,inactive,inactive,6.95 µM (active) and inactive,inactive,inactive,inactive,inactive,–,–,–,–,–,–,–
C=CC(=O)NCOCCCC,inactive,inactive,inactive,inactive,inactive,inactive,16.4 µM (active) and inactive,46.2 µM (active),inactive,inactive,inactive,inactive,–,–,–,–,–,–,–
O=c1c(O)c(-c2ccc(O)c(O)c2)oc2cc(O)cc(O)c12,inactive,inactive,54.5 µM (active),inactive,48.6 µM (active) and 54.5 µM (active),48.6 µM (active) and 69.1 µM (active),–,inactive,–,–,inactive,–,–,–,–,–,-3.01% (inactive),inactive,inactive
CCCCCNCCCCC,inactive,inactive,inactive,inactive,inactive,inactive,36.4 µM (active),inactive,inactive,inactive,inactive,inactive,–,–,–,–,–,–,–
OC1CCCCC1,inactive,inactive,inactive,inactive,inactive,inactive,inactive,inactive,inactive,inactive,inactive,inactive,–,–,–,–,–,–,–
CCCCC(=O)O,inactive,inactive,inactive,inactive,inactive,inactive,inactive,inactive,inactive,inactive,inactive,inactive,–,–,–,–,–,–,–
CN1Cc2c(N)cccc2C(c2ccccc2)C1 (configuration not stated),inactive,inactive,inactive,inactive,inactive,inactive,–,inactive,inactive,inactive,inactive,inactive,–,–,–,–,-2.53% (inactive),inactive,inactive
Cc1ccccc1C=O,inactive,inactive,inactive,inactive,inactive,inactive,inactive,inactive,inactive,inactive,inactive,inactive,–,–,–,–,–,–,–
O=C(O)Cc1c[nH]c2ccccc12,inactive,inactive,inactive,inactive,inactive,inactive,inactive,17.8 µM (active) and inactive,31.7 µM (active) and inactive,inactive,inactive,inactive,–,–,–,–,–,–,–
CC(C)(CO)CO,inactive,inactive,inactive,inactive,inactive,inactive,inactive,inactive,inactive,–,inactive,inactive,–,–,–,–,–,–,–
COc1c2ccoc2cc2oc(=O)ccc12,inactive,inactive,inactive,inactive,inactive,55.7 µM (active) and 21.7 µM (active),4.08 µM (active) and inactive,5.77 µM (active) and 8.94 µM (active),2.89 µM (active) and 2.52 µM (active),364 nM (active) and 283 nM (active),inactive,6.47 µM (active) and 10 µM (active),–,–,–,–,–,–,–
COc1ccc(N)c(OC)c1,inactive,inactive,inactive,inactive,inactive,inactive,1.53 µM (active) and 17.8 µM (active),15.3 µM (active) and 35.6 µM (active),15.3 µM (active) and 35.6 µM (active),39.9 µM (active),inactive,3.84 µM (active) and 11.3 µM (active),–,–,–,–,–,–,–
